# Assay outcomes: PubChem BioAssay, several laboratories
# PKD1 kinase inh: PKD1 (human) kinase inhibition. 200,000 compounds, 0.056% hits. Q15139. PKD1 kinase fluorescence polarization assay. inhibition, % (no concentration beside the values); in the data active = inhibition above about 50%
# Target sequence (Q15139 whole entry, looked up): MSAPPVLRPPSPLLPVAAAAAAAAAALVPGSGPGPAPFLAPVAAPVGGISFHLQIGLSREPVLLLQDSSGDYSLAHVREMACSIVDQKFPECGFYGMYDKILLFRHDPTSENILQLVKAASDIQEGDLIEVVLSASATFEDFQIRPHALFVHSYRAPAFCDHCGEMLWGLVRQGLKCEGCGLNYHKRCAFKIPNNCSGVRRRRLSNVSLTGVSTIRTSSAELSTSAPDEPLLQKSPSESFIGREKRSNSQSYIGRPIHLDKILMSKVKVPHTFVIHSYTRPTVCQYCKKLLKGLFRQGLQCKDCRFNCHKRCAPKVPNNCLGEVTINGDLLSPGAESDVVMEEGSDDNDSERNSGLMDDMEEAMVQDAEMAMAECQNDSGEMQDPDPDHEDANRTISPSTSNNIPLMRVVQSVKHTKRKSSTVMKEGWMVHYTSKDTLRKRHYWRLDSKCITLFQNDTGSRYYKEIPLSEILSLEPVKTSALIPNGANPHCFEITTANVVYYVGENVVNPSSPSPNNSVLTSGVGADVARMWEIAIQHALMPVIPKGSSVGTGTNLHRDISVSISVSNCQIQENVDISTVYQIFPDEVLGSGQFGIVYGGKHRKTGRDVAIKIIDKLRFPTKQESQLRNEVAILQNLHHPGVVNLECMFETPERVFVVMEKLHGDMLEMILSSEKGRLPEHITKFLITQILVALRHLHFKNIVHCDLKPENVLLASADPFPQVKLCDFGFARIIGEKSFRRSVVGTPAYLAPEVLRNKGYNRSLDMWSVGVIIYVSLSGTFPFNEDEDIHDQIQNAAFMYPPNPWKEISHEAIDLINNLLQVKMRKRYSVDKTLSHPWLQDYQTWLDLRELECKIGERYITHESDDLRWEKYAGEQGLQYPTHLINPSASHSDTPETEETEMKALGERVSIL
# Hsp70 act: Hsp70 transcriptional activation, primary screen; HeLa Hsp70 promoter luciferase reporter, luminescence; scaled: vehicle 0, proteasome-inhibitor control 100%; activation, % at 10 µM; 200,000 compounds, 0.04% hits; AID 1203;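 active = activation above the mean across all tested compounds plus 3 SD, cutoff set per campaign, cut at about 5.5% in these data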;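 also: 100% = MG132 at 30 µM as the positive control and 0% = DMSO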
# Arbovirus inh: blocks arbovirus infection. 200,000 compounds, 0.37% hits. inhibition, % at 10 µM. arbovirus infection cell-based antiviral screen; in the data active = inhibition above about 30%
# HMGR II inh: E. faecalis class II HMG-CoA reductase inhibition | 190,000 compounds, 0.41% hits | inhibition, % at 10 µM | purified E. faecalis HMGR, NADPH absorbance 340 nm kinetic;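 active = inhibition above a set limit, the median over all tested compounds plus 3 SD, cut at about 9.5% in these data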;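 also: enzyme runs in reverse so mevalonate oxidation gives rising NADPH absorbance; 0% = complete reaction with DMSO and 100% = background rate lacking mevalonate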
# Wee1 stabilizer: inhibitors of human Wee1 degradation; AID 1321; HeLa Luc-Wee1K328M stability, luciferase luminescence; 100% = proteasome inhibitor MG132 effect; reporter increase, % at 5 µM; 220,000 compounds, 1.2% hits;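 active = activation above the mean of all tested compounds plus 3 SD, set per screening run, cut at about 8.8% in these data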;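 also: cells exposed to compound for 20 h before luminescence read; 0% = DMSO alone and 100% = MG132 at 30 µM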
# Hsp70 act DR: activates Hsp70 transcription in dose response. shares compounds with Hsp70 act. HeLa hsp70.1pr-luc reporter, luciferase luminescence. calls only at 99 µM. 70 compounds, 10% hits. AID 1252;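 active = over 50% activation at some tested dose; inactive = under 50% activation at every tested dose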
# Wee1 stab conf: confirmation of human Wee1 degradation inhibitors; activation, % at 5 µM; 1,100 compounds, 4% hits; shares compounds with Wee1 stabilizer; AID 1410; HeLa Luc-Wee1K328M degradation, luminescence; vehicle 0%, proteasome-blocked wells 100%; in the data active = activation above about 8.9%
# An asterisk follows results filed as active; i = inactive; · = no result shown; + = active, no number. Sampled rows, rich in hits. Any-hit rate of the full collection: about 2%.
SMILES,PKD1 kinase inh,Hsp70 act,Arbovirus inh,HMGR II inh,Wee1 stabilizer,Wee1 stab conf,others
Cc1ccc2nc(N(CCCN(C)C)C(=O)c3cc4ccccc4oc3=O)sc2c1,-18.0,-0.3,1.6,5.7,15.3*,-1.7,
Cc1ccc(C)n1-c1nccc(-c2ccco2)n1,-6.1,-0.4,-3.1,5.3,1.1,·,
CC(=O)C1=C(C)OC(N)=C(C#N)C1c1ccncc1 (configuration not stated),-10.6,0.1,3.9,-3.2,-3.2,·,
CCOC(=O)C1(CC2CCCCO2)CCN(C(=O)Nc2ccccc2CC)CC1 (configuration not stated),-3.0,-0.1,-7.2,-1.4,-1.8,·,
COc1ccc(NC(=O)/C(Cl)=C(/Cl)S(=O)Cc2ccccc2)cn1 (configuration not stated),-4.1,22.0*,-45.4,-2.0,16.6*,24.6*,Hsp70 act DR=i
Cc1ccc(/C=N/NC(=O)c2ccc3c(c2)OCCO3)s1,·,·,·,·,12.2*,10.8*,
Cc1ccc(C)c(S(=O)(=O)N2CCN(CC(=O)Nc3sccc3C#N)CC2)c1,-6.7,-0.2,3.6,-10.8,14.2*,1.7,
N/C(=N\OC(=O)CN1C(=O)c2ccccc2C1=O)c1ccc(Cl)cc1,6.1,-0.2,2.0,0.5,0.2,·,
Cc1cc(Br)ccc1S(=O)(=O)n1ccnc1C,5.2,-0.3,6.6,-2.0,0.0,·,
O=C(Nc1ccccc1)N1CCc2ccccc2C1,-4.1,1.2,-14.5,-0.9,-0.8,·,
COc1ccccc1C1Nc2cccc3cccc(c23)N1,-0.5,24.1*,-6.0,-2.8,-0.8,·,Hsp70 act DR=i
COCC1=C(C(=O)OC)C(c2ccco2)n2ncnc2N1 (configuration not stated),·,·,·,·,-1.3,·,
CCCSc1nsc(NC(=O)CCC)n1,-8.8,0.1,1.7,-3.1,13.4*,3.8,
COc1ccc2[nH]c(=O)cc(C(=O)O)c2c1,3.7,-0.1,-4.0,-4.4,0.1,·,
CCOC(=O)C1=c2/c(=C/c3ccncc3)c(N)c(C(=O)OC)n2C(=O)C(c2ccncc2)S1 (configuration not stated),-0.2,0.1,5.8,-5.2,19.1*,1.1,
COc1cc(/C=C/C(=O)Nc2ccc(N3CCCCC3)c(S(=O)(=O)Nc3ccccc3Cl)c2)cc(OC)c1OC,-5.0,0.0,17.6,0.7,-0.4,·,
Cc1ccc(Nc2cc(C)nn2-c2nc(C)cc(=O)[nH]2)cc1,8.1,90.3*,-25.8,-6.0,128.8*,122.7*,Hsp70 act DR=i
Cc1ccc(OCCn2cnc(Cl)c2Cl)cc1,-1.9,-0.1,-6.3,-1.5,-2.4,·,
Cc1cc(Cl)n2c(nc3ccccc32)c1C#N,-1.4,9.7*,10.2,-2.8,-0.3,·,Hsp70 act DR=i
C=CCN1C(=O)CSc2ccc(C(=O)NCc3cccs3)cc21,2.4,-0.3,21.5,-0.7,-3.3,·,
Clc1ccc(Cn2ncc3c(N4CCCC4)ncnc32)cc1,4.2,0.1,-7.1,-4.3,16.5*,-0.9,
COc1ccc(Cc2nc(-c3cccs3)no2)cc1OC,2.6,-0.4,2.0,-0.2,1.7,·,
CCC(CO)n1c(=S)[nH]c2cc(OC)c(OC)cc2c1=O (configuration not stated),1.4,-0.6,2.2,-1.1,1.0,·,
O=C(CSc1nc2ccccc2c(=O)n1-c1ccc(F)cc1)Nc1ccc(Cl)c(S(=O)(=O)N2CCOCC2)c1,-8.0,-0.3,0.3,-1.9,14.1*,4.1,
O=C(OCn1ncc(Cl)c(Cl)c1=O)c1ccc(F)cc1,-9.4,13.0*,-29.5,2.5,3.1,·,Hsp70 act DR=i
SMILES,PKD1 kinase inh,Hsp70 act,Arbovirus inh,HMGR II inh,Wee1 stabilizer,Wee1 stab conf,others
COc1ccc2nc(N3CCCCC3)c(C#N)cc2c1,-12.3,-0.2,-4.0,-2.1,5.0,·,
O=[N+]([O-])c1cccc(N/N=C/c2cccc(O)c2O)c1,12.7,-0.1,-22.9,-1.3,11.5*,-2.9,
Cc1c(Br)c(C(=O)NCc2cc3cc(Cl)ccc3[nH]2)nn1C,-10.0,-0.3,-5.7,-4.6,0.0,·,
Cc1ccc(NC(=O)c2ccccn2)c(Br)c1,-3.8,0.0,0.9,-3.5,2.7,·,
O=C(O)COCC(=O)Nc1ccc(-n2nc(C(F)(F)F)cc2-c2cccs2)cc1,·,·,·,·,8.8,·,
Cc1ccc(S(=O)(=O)N(C)c2ccccc2C(=O)NC2CCCC2)cc1,0.5,-0.3,3.2,-0.2,0.8,·,
C=CS(=O)(=O)c1ccc(Oc2ccc(S(=O)(=O)C=C)cc2)cc1,16.4,48.4*,-3.7,-4.9,15.2*,14.2*,Hsp70 act DR=i
COc1ccccc1NC(=S)NCc1ccc2c(c1)cc(C)n2C,0.6,0.1,-0.3,2.2,0.7,·,
CC1=NOC(=O)/C1=C\c1ccc(-c2ccc(Cl)cc2Cl)o1,-7.5,5.8*,-39.1,-1.6,3.6,·,Hsp70 act DR=i
C=CCn1c(SCC(=O)Nc2cc(NC(C)=O)ccc2OC)nnc1-c1ccccn1,-1.2,0.1,-0.7,0.1,11.8*,1.4,
O=C(OCn1ncc(Cl)c(Cl)c1=O)c1ccccc1Cl,8.2,7.4*,-29.0,2.5,2.2,·,Hsp70 act DR=+
COc1ccc2c(c1)c(CC(=O)Nc1cc(C)ccc1C)c(C)n2C(=O)c1ccc(Cl)cc1,4.2,0.1,-9.1,2.2,14.3*,2.1,
COc1ccc(OC)c2[nH]c(=O)c(CCNC(=O)C(C)C)cc12,3.5,-0.2,-0.5,-0.7,-1.3,·,
COCC(=O)Nc1cccc(Br)c1,-2.9,6.3*,7.9,-6.8,-0.5,·,Hsp70 act DR=i
CCO[C@H]1OC(C(N)=O)=C[C@@H](C)[C@@H]1CCCO,1.3,-0.1,3.4,0.7,-0.9,·,
O=C(/C=N\O)NCCCNCc1ccccc1,-2.7,-0.5,-1.0,-3.0,15.7*,0.8,
CCOC(=O)c1cc(CC)sc1NC(=O)c1cc(OCC)c(OCC)c(OCC)c1,2.4,0.0,4.4,-2.2,-1.9,·,
CCOC(=O)C1(CC2CCCCO2)CCN(C(=O)Nc2ccccc2SC)CC1 (configuration not stated),11.4,-0.2,-0.3,9.4,11.7*,2.5,
CN(Cc1ccsc1)C(=O)CCc1nnc(CCCc2ccccc2)o1,-6.4,-0.1,1.5,-3.2,11.2*,2.4,
O=C(CCN1CCOCC1)NNC(=S)NC(=O)c1ccccc1,1.5,0.1,-1.6,-4.0,0.1,·,
O=c1[nH]cc(O)c(=O)[nH]1,·,·,·,·,1.1,·,
Nc1ccc(C(O)(C(F)(F)F)C(F)(F)F)cc1,-2.9,-0.2,-1.2,4.3,0.6,·,
COc1ccc(-n2nnnc2SCC(=O)Nc2nc3c(s2)CCCC3)cc1,-9.7,0.1,-0.4,4.1,-1.4,·,
O=C(CSc1nc2ccccc2c(=O)n1-c1ccc(F)c(Cl)c1)Nc1cccc(S(=O)(=O)N2CCOCC2)c1,-2.0,-0.4,3.2,-0.3,3.4,·,
O=[N+]([O-])c1ccccc1C1Nc2cccc3cccc(c23)N1,-21.4,29.8*,0.1,4.3,3.0,·,Hsp70 act DR=i
O=C1/C(=C/c2ccncc2)CCC/C1=C\c1ccncc1,-1.3,209.8*,-28.8,2.4,6.0,·,Hsp70 act DR=+
CCOC(=O)/C(=C\c1cccnc1)C(=O)c1cc(C(C)=O)c(Nc2ccccc2)s1,-4.4,16.8*,-35.7,-2.4,1.5,·,Hsp70 act DR=i
Cc1ccc(N(CC(=O)N/N=C/c2cc(C)n(-c3ccccc3C)c2C)S(C)(=O)=O)cc1,-6.6,-0.3,14.7,-9.5,11.5*,-0.6,
